TexasRed fluor: Texas Red fluorescence interference in TRb-SRC2 counter-screen; Potency, µM (doses to about 106 µM); TRb/SRC2 Texas Red total fluorescence interference; 280,000 tested, 0.29% active; active means well fitted curve in either direction with a large enough effect; inconclusive means small, poorly fitted or top-dose-only effect
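Human TRβ ligand-binding domain (0.6 uM) and Texas Red SRC2 peptide (20 nM) in Tris buffer with 1 uM T3 and 5% DMSO were incubated with pinned compound for 5 hr at ambient temperature. Total fluorescence was computed as S + 2P (555/632 nm).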
Coupling enz: coupling enzyme interference in Giardia aldolase counter-screen. 290,000 tested, 0.67% active. activity change, negative = inhibition, % at 58.2 µM, hits read low. coupling enzyme system counterscreen, AmpLite Red fluorescence; in the data active means activity change below about -30%
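Activity here indicates interference with the coupling reaction, not aldolase inhibition. Compounds at 57.5 uM final met coupling enzymes for 10 min at RT; substrate and AmpLite Red detection followed, with a 525/598 nm fluorescence read after 20 min.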
TRb SRC2 PPI: inhibitors of human thyroid hormone receptor beta-SRC2 interaction; Potency, µM (doses to about 106 µM), usual class: inhibitors; TRbeta-SRC2 peptide binding, fluorescence polarization; receptor liganded with 1 µM T3; 280,000 tested, 0.065% active; active means well fitted inhibition curve with a large enough effect; inconclusive means small, poorly fitted or top-dose-only effect, or effect the other way; further: nearly all actives have a fitted effect of over 50% in size
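Fluorescence polarization of 20 nM Texas Red SRC2 peptide (20-aa NR interaction domain) bound to 0.6 uM human TRb ligand-binding domain, with 1 uM T3, after 5 hr at ambient temperature; inhibition seen as decreased polarization.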
RGS12 GoLoco inh: inhibitors of human Gai1-RGS12 GoLoco interaction (red fluorophore); 230,000 tested, 0.44% active; Potency, µM (series often up to 61.6 µM), most hits filed as inhibitors; Gai1:RGS12 GoLoco peptide FP, rhodamine, 10 min; active means well fitted inhibition curve with a large enough effect, not every such curve was filed as active; inactive means no such curve, though single readings can be large or run the other way; further: nearly all actives have a fitted effect of over 30% in size
Target sequence (P63096 whole entry, looked up): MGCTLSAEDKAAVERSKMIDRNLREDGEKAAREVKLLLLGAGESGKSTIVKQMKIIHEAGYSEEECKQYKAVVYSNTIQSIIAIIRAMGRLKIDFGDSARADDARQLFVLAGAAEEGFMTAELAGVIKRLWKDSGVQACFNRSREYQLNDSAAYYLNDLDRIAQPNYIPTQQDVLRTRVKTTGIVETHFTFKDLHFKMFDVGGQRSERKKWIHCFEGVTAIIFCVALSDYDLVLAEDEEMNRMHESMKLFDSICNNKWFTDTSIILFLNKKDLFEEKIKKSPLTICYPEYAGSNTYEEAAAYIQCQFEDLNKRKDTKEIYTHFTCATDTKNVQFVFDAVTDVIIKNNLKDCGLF
Each line names hits and unclear results; the compound was inactive in the other large screens; ! = not active in a repeat; [ ] = another dose, or the depositor's remark. An excerpt weighted towards active compounds, which were near 0.93% of everything screened.

COc1cc2cc3c4c(cc(OC)c(OC)c4c2cc1OC)CCN3C	Coupling enz -45, TRb SRC2 PPI inconclusive
Oc1c(Cl)cc(CN2CCCCC2)c2cccnc12	none (no result: TexasRed fluor, TRb SRC2 PPI, RGS12 GoLoco inh)
N#C/C(=C\c1ccc(N2CCOCC2)o1)c1nc2ccccc2[nH]1	Coupling enz -49 (no result: TexasRed fluor, TRb SRC2 PPI)
Oc1ccc2c(c1)c1c3n2CCNC3CCC1 (configuration not stated)	none (no result: TexasRed fluor, TRb SRC2 PPI, RGS12 GoLoco inh)
COc1cc(OC)c(-c2c3cc(O)c(=O)cc-3oc3cc(O)c(O)cc23)cc1OC	TexasRed fluor 40µM[fluorescent], TRb SRC2 PPI inconclusive
Cc1ccc(Cl)cc1NC(=O)Cn1c(=O)cc(C)c2c(C)nn(C)c21	none (no result: Coupling enz, RGS12 GoLoco inh)
Nc1cc(OCC(F)(F)F)cc([N+](=O)[O-])c1	none
Cc1cc(C)cc(OCC(=O)NCC2(N3CCOCC3)CCCCC2)c1	none (no result: Coupling enz, RGS12 GoLoco inh)
COc1cc(N=C2C(=O)N3c4c(cccc42)C(C)=CC3(C)C)cc(OC)c1	none
Cc1cc(O)ccc1N/C=C1\CCCC1=O	Coupling enz -44
O=c1c(-c2cccs2)nc2cncnc2n1Cc1ccccc1	none (no result: TexasRed fluor, TRb SRC2 PPI)
O=C(O)c1ccc(S(=O)(=O)/N=C2\C=C(Nc3ccccc3F)C(=O)c3ccccc32)cc1	Coupling enz -45 (no result: TexasRed fluor, TRb SRC2 PPI, RGS12 GoLoco inh)
O=S(=O)(O)c1ccc2c(c1)-c1nc-2nc2[nH]c(nc3nc(nc4[nH]c(n1)c1ccc(S(=O)(=O)O)cc41)-c1ccc(S(=O)(=O)O)cc1-3)c1ccc(S(=O)(=O)O)cc21	TexasRed fluor 2.2µM[quencher], TRb SRC2 PPI inconclusive (no result: RGS12 GoLoco inh)
NC(=O)C[N+]1(CC#CC(O)(c2ccccc2)c2ccccc2)CCCC1	RGS12 GoLoco inh 8.9µM
CNc1nc2[nH]c(=O)c3c(c2s1)OC(N)=C(C#N)C3c1cccc(F)c1 (configuration not stated)	Coupling enz -51
Cc1ccc(CNc2ccc3c(c2)OCO3)c(C)c1	Coupling enz -37
COc1ccc(C2CC(c3ccccc3)=NN2C(=O)COC(=O)c2cc(S(=O)(=O)N3CCOCC3)ccc2Cl)cc1 (configuration not stated)	RGS12 GoLoco inh 13µM
O=C1c2sc3nc4n(c(=O)c3c2CCC1Br)CCCCC4 (configuration not stated)	Coupling enz -62, RGS12 GoLoco inh 3.2µM
O=C(N/N=C/c1ccc(N2CCOCC2)o1)c1cccc(F)c1	none
CSc1nc(N)nc(SCC(=O)Nc2cccc(F)c2)c1C#N	TexasRed fluor 1.3µM[quencher], TRb SRC2 PPI inconclusive
CCN(CC)c1ccc2nc3c(=O)n(C)c(=O)n(C)c3nc2c1	TexasRed fluor 22µM[fluorescent] (no result: Coupling enz, RGS12 GoLoco inh)
O=C(Nc1ccc(N2CCOCC2)c(Cl)c1)c1cc2ccccc2o1	Coupling enz -33
CCn1c(SCC(=O)N/N=C/C=C/c2ccco2)nc2ccccc21	none
CC(=O)Nc1c2c3c(cccc3n(C)c1=O)C(=O)c1ccccc1-2	none
Oc1cc2c(cc1O)[C@H]1c3ccc(O)c(O)c3OC[C@@]1(O)C2	RGS12 GoLoco inh 4µM!
Cc1oc(-c2ccc(C(=O)Nc3cccc(C(F)(F)F)c3)cc2)nc1CSc1ccccc1	none (no result: Coupling enz, RGS12 GoLoco inh)
Cc1ccc(C(=O)NCCn2c(N)c(C#N)c3nc4ccccc4nc32)cc1	none
CCOc1ccc(NC(=O)CSc2ncc3c(n2)-c2ccccc2N(Cc2ccccc2C)S3(=O)=O)cc1	none (no result: Coupling enz, RGS12 GoLoco inh)
CC(=O)c1cc(-c2ccccc2)n(CCC(=O)Nc2ccc(C(C)C)cc2)c1C	none (no result: Coupling enz, RGS12 GoLoco inh)
COc1ccc(N2C3=C(CC4=C2CC(C)(C)CC4=O)C(=O)CC(C)(C)C3)cc1	Coupling enz -48
COC(=O)C(C(C)=O)C1=C/C(=N\S(=O)(=O)c2ccc(C)cc2)c2ccccc2C1=O (configuration not stated)	Coupling enz -33
COC(=O)CCCC1=CC2=CC(=O)C(C)(OC(=O)c3cccs3)C(=O)C2=CN1CCCOC(C)C (configuration not stated)	Coupling enz -31
COc1cc(/C=C2/NC(=O)N(c3cccc(Cl)c3)C2=O)ccc1O	none
COc1ccc2c(c1)OCC1=C2CCC2(C)C(=O)CC=C12 (configuration not stated)	Coupling enz -34
CCCCN=Cc1c(C)[nH]n(-c2ccccc2)c1=S	none
Oc1ccc2ccccc2c1CNc1cnc2ccccc2c1	Coupling enz -46
Cc1ccc(NC(=O)CC2Nc3cccc4cccc(c34)NC2=O)cc1 (configuration not stated)	none (no result: Coupling enz, RGS12 GoLoco inh)
COc1ccc(C(=O)Nc2ccc(NC(=O)c3cccs3)cn2)cc1	none (no result: TexasRed fluor, TRb SRC2 PPI, RGS12 GoLoco inh)
Cn1ncc([N+](=O)[O-])c1C(=O)N/N=C/c1cccc([N+](=O)[O-])c1	Coupling enz -35
O=C(c1ccco1)c1coc2c1cc(O)c1ccccc12	Coupling enz -31
C/C(=N\[N+](C)(C)C)c1ccc(C)c(C)c1	none (no result: TexasRed fluor, Coupling enz, TRb SRC2 PPI)
O=c1[nH]c2ccccc2c(O)c1O	Coupling enz -73
CCC(C)(C)n1nnnc1C(c1cc2cc(C)ccc2[nH]c1=O)N1CCCc2ccccc21 (configuration not stated)	none
CCS(=O)(=O)c1ccc(O)c(Nc2cc(C)nc(SC)n2)c1	TexasRed fluor 0.1µM[quencher] (no result: Coupling enz, RGS12 GoLoco inh)
O=C(Nc1ccc(Cc2ccncc2)cc1)c1ccc(Cl)c([N+](=O)[O-])c1	Coupling enz -36
C=C1CCN(C(CC(C)C)C(=O)NCc2ccc(Cl)cc2)S(=O)(=O)c2ccccc21 (configuration not stated)	none (no result: RGS12 GoLoco inh)
COc1ccc(CN=Cc2[nH]c3ccc(Br)c(Cl)c3c2O)cc1	Coupling enz -30
O=C(O)c1cc(O)c2c(c1)[C@H]([C@H]1c3cc(C(=O)O)cc(O)c3C(=O)c3c(O[C@@H]4OC(CO)C(O)C(O)C4O)cccc31)c1cccc(O[C@@H]3OC(CO)C(O)C(O)C3O)c1C2=O (some centres not stated)	TexasRed fluor 22µM[quencher], Coupling enz -39, TRb SRC2 PPI inconclusive, RGS12 GoLoco inh 7.9µM
CCOc1ccc(Cl)cc1/C=N/NC(N)=O	Coupling enz -39
O=C1c2ccccc2C(=O)c2c(O)ccc(O)c21	RGS12 GoLoco inh 28µM
C=C(C)C(=O)OCCOCCOCCOC(=O)C(=C)C	none (no result: Coupling enz, RGS12 GoLoco inh)
CCOc1ccc(CCNC(=O)c2ccc(-n3c(C)cc4c3CCC(C)C4)cc2)cc1OCC (configuration not stated)	none (no result: Coupling enz, RGS12 GoLoco inh)
CCSC1=NC2(CCN(C(=O)NC3CCCCC3)CC2)N=C1c1ccc(OC)cc1	TexasRed fluor inconclusive (no result: Coupling enz, RGS12 GoLoco inh)
COc1ccc(S(=O)(=O)N2CCCC2)c(Cl)c1Cl	none
Nc1cccc2c1C(=O)N(CC(=O)NC13CC4CC(CC(C4)C1)C3)C2=O	none
COC(=O)[C@@]1(Cc2ccccc2-c2ccco2)C=C[C@H](C)[C@@H](c2ccccc2)N1C(=O)C(F)(F)F	none
OCc1nnn(-c2ccccc2)c1CO	none
Cc1ccc(OCC(=O)NCC2(N3CCOCC3)CCCCC2)cc1C	TexasRed fluor 13µM[quencher] (no result: Coupling enz, RGS12 GoLoco inh)
COc1cccc(CNC(=O)CN(C)S(=O)(=O)c2cccc3cccnc23)c1	none
O=C(Cn1sc2ccccc2c1=O)NC12CC3CC(CC(C3)C1)C2	RGS12 GoLoco inh 28µM
CCCCc1cc(=O)oc2cc(C)c3c(C(C)(C)C)coc3c12	TexasRed fluor 100µM[quencher] (no result: Coupling enz, RGS12 GoLoco inh)
COc1cccc(NS(=O)(=O)c2cc(-c3cnc(C4CC4)o3)ccc2C)c1	none (no result: Coupling enz, RGS12 GoLoco inh)
CCCC/C=C\CCCCCCCCO	none (no result: Coupling enz, RGS12 GoLoco inh)
O=S(=O)(Nc1cccc2ncccc12)c1cccs1	Coupling enz -38
COc1ccc(NC(=O)CSc2nc3ccccc3nc2N2CCC(C)CC2)cc1	none (no result: Coupling enz, RGS12 GoLoco inh)
C=CCN1CCN(C(c2ccc(OC)c(OC)c2)c2nnnn2C(C)(C)C)CC1 (configuration not stated)	Coupling enz -72 (no result: RGS12 GoLoco inh)
COc1ccc2cc(C(c3nnnn3C3CCCC3)N3CCc4ccccc4C3)c(=O)[nH]c2c1 (configuration not stated)	Coupling enz -33

Screening data deposited in PubChem by National Center for Advancing Translational Sciences (NCATS).
